According to PubChem BioAssay AID463173 (ICCB-Longwood Screening Facility, Harvard Medical School, 2010):
Out of some 52,000 compounds screened, about 4,300 (8.3%) were called active. Shown is part of a subset that was picked to be rich in actives. Unmarked numbers belong to inactive results. Cut-off read from the data, not from the text of the source: active = survival mostly below about 52% (no sharp cut-off); inactive = mostly above about 56%.

What follows are compounds tested on DeltatarO mutant (assay: growth inhibition of S. aureus wild type versus tarO mutant, primary screen, teichoic acid synthesis inhibitors, RN4220, OD600 (AID 463173)). Conditions: OD600, 18 h, hits give low values, screened at 18.75 µg/mL (by protocol).
With `COc1ccc(NC(=O)c2cccn2-c2nnc(N3CCCCC3)s2)c(OC)c1` the survival was 98%.
Compound `CCn1cc2nc(SCc3cccc(F)c3)n(CCc3ccccc3)c(=O)c2n1` has a survival of 71%.
For `COc1cc(NC(=O)CSc2nc3nc(C)c(Cc4ccccc4)c(C)n3n2)cc(OC)c1`, the survival was 112%.
With `COc1ccccc1C(=O)Nc1c(C(=O)N2CCN(c3ccc(F)cc3)CC2)oc2ccccc12` the survival was 0% (active).
Work on `Cc1nc(C)c(-c2ccc(SCC(=O)Nc3ccc(F)c(F)c3)nn2)s1` yielded a survival of 102%.
For `O=C(Nc1ccc(F)cc1C(F)(F)F)C1CCN(c2ncccn2)CC1`, the survival was 76%.
`Clc1nc(Cl)nc(OCCCOc2nc(Cl)nc(Cl)n2)n1` gave a survival of 94%.
Work on `Cc1cccc2nc(-c3ccccn3)c(Nc3ccccc3)n12` yielded a survival of 24%.
For `Cc1ccc(OCCCSc2nc(-c3ccc(C(C)(C)C)cc3)nc3cc(=O)[nH]n23)cc1C`, the survival was 58%.
With `Cc1ccc(-c2nc3cccnc3s2)cc1NC(=O)C(C)C` the survival was 112%.
In the case of `CCc1ccc(-n2nc(C)c3c(C(=O)Nc4ccc(Cl)cc4)cc(C)nc32)cc1`, the survival was 66%.
With `CCN(CCCNC(=O)c1cc2cc3cc(C)ccc3nc2s1)c1cccc(C)c1` the survival was 102%.
In the case of `COc1ccccc1C(=O)OCc1cc(=O)n2nc(C3CCCCC3)sc2n1`, the survival was 97%.
`O=C(c1cc2sccc2n1Cc1ccccc1)N(Cc1ccco1)Cc1cccs1` was tested, and the survival was 96%.
For `CCCCN(CC)CCNC(=O)c1c(C)oc2ncnc(N3CCOCC3)c12`, the survival was 87%.
`Cc1cc2c(cc1S(=O)(=O)NCc1ccccc1Cl)OCCN2C` showed a survival of 106%.
For `CCOCCCn1c(SCC(=O)NCc2ccccc2)nc2c(sc3ccccc32)c1=O`, the survival was -5% (active).
In the case of `Cc1cccc(CNC(=O)Cn2ccc3cc(S(=O)(=O)N4CCCCCC4)ccc32)c1`, the survival was -5% (active).
`CCCC(=O)Nc1nnc(CCC)s1` showed a survival of 80%.
Work on `Cc1ccc(CNC(=O)C2CCN(c3nc4ccccc4n(C)c3=O)CC2)cc1` yielded a survival of 87%.
Compound `CCOc1cc(C(=O)NCc2nc(-c3cccc(C)c3)no2)cc(OCC)c1OCC` has a survival of 70%.
Work on `COc1ccc(NC(=O)c2c(NCc3cccc(OC)c3)sc3c2CCCC3)cc1` yielded a survival of 86%.
`CCCCn1c(=O)c2oc3ccccc3c2n(CC(=O)Nc2cc(C)ccc2C)c1=O` was tested, and the survival was 44% (active).
Work on `CCCCC(=O)Nc1nnc(S(=O)(=O)N(CC)c2cc(C)cc(C)c2)s1` yielded a survival of 66%.
`COc1ccc(OC)c(NC(=O)C2=C(C)C(=O)OC23CCCCCC3)c1` was tested, and the survival was 131%.
In the case of `CCOC(=O)c1cc(-c2ccc(C)cc2)n(CCC(=O)NCc2ccccc2)c1C`, the survival was 108%.
`C/C=N/NC(=O)CSc1nc2ccccc2s1` was tested, and the survival was 96%.
For `O=C(NCC(c1cccnc1)N1CCc2ccccc21)c1cccc(C(F)(F)F)c1` (stereo not given), the survival was 45% (active).
In the case of `COc1ccc(-c2cc(C(=O)Oc3ccc(C)cc3)c3ccccc3n2)cc1`, the survival was 11% (active).
Work on `Cc1nc2c(-c3ccccc3)c(C)nn2c(C)c1CCC(=O)NCc1ccc(F)cc1` yielded a survival of 94%.
Compound `CCCN(C(=O)c1c(C)oc2ncnc(N3CCOCC3)c12)c1ccc(Cl)c(Cl)c1` has a survival of 46%.
For `CCN(c1ccccc1)S(=O)(=O)c1nnc(NC(=O)c2ccccc2OC)s1`, the survival was 47%.
`COCCCNC(=O)C(=O)Nc1c2c(nn1-c1cccc(Cl)c1)CSC2` gave a survival of 79%.
Compound `COc1ccc(CCCc2nnc(SCC(=O)Nc3cc(F)ccc3C)o2)cc1` has a survival of 64%.
In the case of `O=C(O)CC1c2ccccc2CCN1C(=O)Nc1cc(Cl)ccc1Cl` (stereo not given), the survival was 94%.
Compound `CSc1ncc(C(=O)NCc2ccc(C)cc2)c(C)n1` has a survival of 69%.
Work on `COc1cccc(COC(=O)c2ccc(-c3nnn(Cc4ccccc4)n3)cc2)c1` yielded a survival of 126%.
`O=C(Nc1cccc(F)c1)/C(=C\c1cccs1)NC(=O)c1cccs1` gave a survival of 79%.
`COc1ccc(-c2cc(C(=O)Nc3c(C)nn(Cc4ccc(F)cc4)c3C)no2)cc1OC` showed a survival of 59%.
`CCCn1c(=O)c2sccc2n2c(CCCC(=O)NC3CCC(C)CC3)nnc12` (stereo not given) was tested, and the survival was 100%.
With `CCOC(=O)c1ccc(N2C(=O)Cc3cc(OCC)c(OCC)cc3C2c2ccccc2)cc1` (stereo not given) the survival was 117%.
`CSc1ncc(C(=O)Nc2ccc(F)cc2F)c(-c2ccccc2)n1` gave a survival of 71%.
In the case of `CCCCCc1ccc(-c2ccc(Br)cc2)nc1`, the survival was -4% (active).
With `COc1cc(CNC(=O)c2cnc3c(-c4cccc(C)c4)c(C)nn3c2C)cc(OC)c1OC` the survival was 68%.
In the case of `COC(=O)c1cn(C(C)C(=O)NCc2ccco2)c2ccccc12` (stereo not given), the survival was 91%.
Work on `O=C(NC1CCCC1)c1ccc2c(=O)n(Cc3ccccc3)c(SCc3ccccc3)nc2c1` yielded a survival of 92%.
`Cc1cc(-c2ccccc2)n2nc(N)nc2n1` gave a survival of 99%.
`O=C(Nc1ccc(F)cc1)c1csc2c1CCCCC2` showed a survival of 63%.
Compound `O=C(Cn1cc(C(=O)c2ccco2)c2ccccc21)Nc1ccc(Br)cc1` has a survival of 88%.
Compound `CCOc1ccc(-c2nc(CSCC(=O)NCc3ccc(C)cc3)c(C)o2)cc1` has a survival of 78%.
`COc1ccc(NC(=O)c2c(C)oc3ccc(O)c(CN4CCC(C)CC4)c23)cc1` gave a survival of 57%.
For `CC(=O)Nc1ccc(S(=O)(=O)N2CCC(NC(=O)Nc3cccc(F)c3)CC2)cc1`, the survival was 91%.
`COC(=O)c1ccc(NC(=O)CC2C(=O)N(c3ccc(Cl)cc3)C(=O)N2Cc2ccco2)cc1` (stereo not given) was tested, and the survival was 37% (active).
With `Cc1cc(Cl)ccc1OCC(=O)N(Cc1sccc1C)C1CCS(=O)(=O)C1` (stereo not given) the survival was 74%.
In the case of `CCOc1ccccc1NC(=O)C(=O)NCC(c1cccnc1)N1CCN(c2ccccc2)CC1` (stereo not given), the survival was 54%.
For `Cc1cc(Nc2ccc(Br)c(C)c2)n2nc(-c3ccco3)nc2n1`, the survival was -5% (active).
`Cc1ccc2cccc(NC(=O)c3ccc(-c4cccc(Cl)c4Cl)o3)c2n1` showed a survival of 55%.
For `CCC(C)NC(=O)Cn1c(=O)ccc2cc(S(=O)(=O)N3CCCC3)ccc21` (stereo not given), the survival was 37% (active).
For `Cc1ccc(NC(=O)CSc2nc(=O)n(CCN3CCOCC3)c3c2CCC3)c(C)c1`, the survival was 73%.
`O=C(Cn1c(=O)n(-c2ccccc2)c(=O)c2ccc(C(=O)NCc3ccc4c(c3)OCO4)cc21)Nc1ccc(Br)cc1F` showed a survival of 117%.
In the case of `COc1ccc(Cl)cc1NC(=O)Cn1cnc2sc(C)c(S(=O)(=O)N3CCN(c4ccccc4OC)CC3)c2c1=O`, the survival was 79%.
For `CCOc1ccc(N2CC(c3nc4ccccc4n3Cc3cccc(C)c3)CC2=O)cc1` (stereo not given), the survival was 42% (active).
`Cc1cc(C)cc(NC(=O)Cc2csc(C)n2)c1` was tested, and the survival was 39% (active).
In the case of `CN(c1ncnc2c1c(-c1ccccc1)cn2-c1cccc(Cl)c1)C1CCCCC1`, the survival was 83%.
`O=C(NCCCc1nc2ccccc2n1Cc1ccccc1F)c1ccco1` showed a survival of 63%.
In the case of `CC(C)c1ccc(Cn2c(COc3ccccc3)nc3ccccc32)cc1`, the survival was -1% (active).
`CN(C)/C=C(\C#N)c1nc2ccccc2[nH]1` was tested, and the survival was 73%.
In the case of `CCN(CC)CCn1c2c(c(SCC(=O)Nc3cccc(C(F)(F)F)c3)nc1=O)CCC2`, the survival was 74%.
For `CCOc1ccc(S(=O)(=O)c2cc3cccc(OCC)c3oc2=O)cc1`, the survival was 100%.
For `Cc1ccc2[nH]c(=O)c(CN(Cc3nnnn3CCc3ccccc3)C3CCCC3)cc2c1`, the survival was 91%.
`Cc1ccc(C)c(NC(=O)C(NS(=O)(=O)c2ccc3c(c2)CCC(=O)N3)c2ccccc2)c1` (stereo not given) was tested, and the survival was 113%.
`Cc1ccc2oc(C(=O)Nc3cccc(Cl)c3)cc(=O)c2c1` showed a survival of 92%.
Work on `Cc1ccc(NC(=O)[C@H](Cc2ccccc2)N2Cc3ccccc3C2=O)cc1` yielded a survival of 81%.
`COc1ccccc1/C=C/c1nc(C#N)c(NCC(C)C)o1` was tested, and the survival was 47% (active).
With `CCc1ccc(NC(=O)c2ccc(CNS(=O)(=O)c3ccc4c(c3)C(C)(C)C(=O)N4C)cc2)cc1` the survival was 64%.
Compound `Cc1ccc(CSc2oc(-c3ccco3)nc2S(=O)(=O)c2ccc(Br)cc2)cc1` has a survival of 56%.
`CCOc1ccc(NC(=O)c2cc3cc4ccc(C)cc4nc3o2)cc1` showed a survival of 83%.
Work on `O=C(Cc1ccccc1)Nc1sc2c(c1C(=O)Nc1ccccc1)CCCCC2` yielded a survival of 50%.
Work on `Cc1ccc(C)c(NC(=O)CSc2ncc(S(=O)(=O)c3ccc(C)c(Cl)c3)c(=O)[nH]2)c1` yielded a survival of 66%.
In the case of `COc1ccc(C(=O)NCc2ccc3c(c2)CCN3C(=O)c2ccc(C)cc2)cc1`, the survival was 82%.
`Cc1ccc(S(=O)(=O)NCc2nc3cccnc3n2Cc2ccccc2Cl)c(C)c1` was tested, and the survival was 89%.
`COc1ccc(-n2c(=O)c3ccccc3n(Cc3ccccc3Cl)c2=O)cc1` was tested, and the survival was 110%.
`COc1ccccc1Nc1ncnc2scc(-c3ccc(F)cc3)c12` gave a survival of 115%.
`CN(C(=O)c1cc2c(=O)oc3ccccc3c2s1)c1ccc(F)cc1` gave a survival of 60%.
For `Cc1nc2sccn2c(=O)c1S(=O)(=O)Nc1cccc(Cl)c1C`, the survival was 68%.
In the case of `Cc1ccc2[nH]cc(C(c3ccccc3)c3ccc(C)s3)c2c1` (stereo not given), the survival was 25% (active).
`CCCCOc1cccc(C2c3c(-c4cc(C)ccc4O)n[nH]c3C(=O)N2CCOC)c1` (stereo not given) was tested, and the survival was 10% (active).
In the case of `COc1cc(-c2nnc(SCC(=O)N3CCCc4ccccc43)o2)cc(OC)c1OC`, the survival was 66%.
`COc1ccc2c(c1)c1c(c(=O)n(Cc3ccccc3)c(=O)n1CC(=O)NCc1ccccc1)n2C` gave a survival of 91%.
Compound `COc1ccccc1-n1c(SCC(=O)Nc2ccc(C)cc2)nc(O)cc1=O` has a survival of 61%.
Work on `COc1ccccc1N(CC(=O)N1CCC(C)CC1)S(=O)(=O)c1ccc(C)cc1` yielded a survival of 134%.
For `CCOC(=O)c1cc2c(=O)n3ccccc3nc2n(CC2CCCO2)c1=NC(=O)c1ccccc1Br` (stereo not given), the survival was 47% (active).
For `O=C1C2C3C=CC(C3)C2C(=O)N1c1ccc(-c2nc3ccccc3o2)cc1` (stereo not given), the survival was 89%.
In the case of `Cc1ccc(Sc2c(C)nn(-c3ccccc3)c2OC(=O)CC(C)C)cc1`, the survival was 21% (active).
`Cc1ccc(C)c(NC(=O)CCc2nc(-c3ccc(C(C)(C)C)cc3)no2)c1` showed a survival of 69%.
